Laboratory results: PubChem BioAssay AID2058 (Sanford-Burnham Center for Chemical Genomics, 2009)
Hit rate of the full screen: of about 290,000 compounds, about 150 (0.052%) were called active. The sample holds actives, similar compounds and a random draw of the others, so the mix is not that of the screen. Results with a measured potency or affinity are listed apart. A number with no mark means an inactive call.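 How the source made its calls: active means inhibition of at least 50% with at least 30 cells and total cytoplasm GFP at most 10,000,000; inconclusive means under 30 cells or total GFP of 10,000,000 plus; inactive means the rest.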

Molecular target: G-protein coupled receptor 35 (Homo sapiens) (UniProt Q9HC97)
Assay: GPR35 antagonists blocking zaprinast-driven arrestin recruitment, primary screen, imaging, U2OS, beta-arrestin-GFP, zaprinast agonist (AID 2058)
Conditions: U2OS GPR35 beta-arrestin-GFP translocation imaging, zaprinast antagonism; at 10 µM; hits give high values

Chain of G-protein coupled receptor 35 (Homo sapiens) (Q9HC97 whole entry, looked up): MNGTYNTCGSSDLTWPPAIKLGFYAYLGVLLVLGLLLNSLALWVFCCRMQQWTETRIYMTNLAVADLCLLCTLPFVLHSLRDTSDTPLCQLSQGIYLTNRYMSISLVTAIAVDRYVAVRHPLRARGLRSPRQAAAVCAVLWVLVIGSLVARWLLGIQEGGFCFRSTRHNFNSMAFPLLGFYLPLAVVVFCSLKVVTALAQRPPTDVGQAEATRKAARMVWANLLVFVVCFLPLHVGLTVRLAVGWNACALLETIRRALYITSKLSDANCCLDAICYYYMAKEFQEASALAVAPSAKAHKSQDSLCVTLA

SMILES | inhibition
O=C1/C(=C/c2ccc(O)c([N+](=O)[O-])c2)SC(=S)N1Cc1ccccc1 | 0.6%
N#Cc1cccc(NC(=O)NCCc2c[nH]c3ccccc23)c1 | -5.4%
CC1CN(CCC(=O)Nc2ccc3c(c2)OCO3)CC(C)O1 (centres undefined) | -12%
N=C1/C(=C\c2ccc(-c3ccc(C(=O)O)cc3)o2)C(=O)N=C2SC=C(c3ccccc3)N12 | 43%
COc1ccc(C2Nc3cc(OC)ccc3-n3cccc32)cc1 (centres undefined) | 7%
CC1=CC(=O)c2ccccc2C1=O | 10.8%
O=C(O)c1ccc(-c2sc(Nc3ccccc3)n[n+]2-c2ccc(F)cc2)cc1 | 0.5%
Cc1ccccc1COc1ccc2oc(C)c(C(=O)O)c2c1 | -10.4%
O=C(NCc1nnc(SCc2ccc(C(F)(F)F)cc2)n1-c1ccccc1)C12CC3CC(CC(C3)C1)C2 | 89.4% (active)
COc1cccc(/C=C(\C#N)c2nc3ccc(C)cc3[nH]2)c1OCC(=O)O | -10.4%
COc1cccc(N2C(=O)CC(NNC(=O)c3cccs3)C2=O)c1 (centres undefined) | -15.4%
Cc1cc(-c2nnc(SCC(=O)Nc3ccccc3Cl)n2C)no1 | 18.2%
CN(C)c1nc(N2CCN(c3ccccc3)CC2)c(C#N)c(=O)o1 | 16.3%
O=c1[nH]c(CN2CCCC2)nc2sc3c(c12)CCC3 | 0.2%
Cc1cc(-c2nn(-c3ccccc3F)cc2CN2CCC(O)CC2)c(C)s1 | -0.9%
Cc1[nH]c2ccccc2c1/C=C/C(=O)c1ccccc1 | 4.5%
CCOc1ccc(C2C(C(=O)c3ccc(C)o3)=C(O)C(=O)N2c2nc(C)c(C(=O)OC)s2)cc1 (centres undefined) | 5.8%
Cc1ccc(C(=O)O)cc1NC(=O)C1=CSCCO1 | -0.5%
COC(=O)c1cnn(-c2ccccc2)c1/C=N/NC(=S)Nc1ccc(Cl)cc1 | -10.9%
COc1ccc(-n2c(C)nnc2SCC(=O)N2CCOCC2)cc1 | -0.9%
Cc1ccc(F)cc1NC(=O)CSc1nc(Nc2ccccc2)nc(N2CCOCC2)n1 | 17.7%
Cc1ccc2nc(/C(C#N)=C/c3ccc(O)c(O)c3)[nH]c2c1 | -1.2%
COc1ccc(-c2nc(-c3cccc(C)c3)nc(Cl)c2C#N)cc1 | 13.1%
O=C(CCS(=O)(=O)c1ccc(Br)cc1)NCCc1ccccc1 | -8.4%
